In PMC9574860, “Chemical Toolkit for PARK7: Potent, Selective, and High-Throughput” (Journal of Medicinal Chemistry, 2022):
Screen size: about 7,900 compounds; about 400 (5.1%) showed an effect of 50% or more. This excerpt belongs to a sample that is enriched for strong results.

The compounds below were run against Parkinson's disease protein 7 (PARK7/DJ1) (human, UniProt Q99497) (assay: primary screen, percent inhibition; read as competition with a fluorescent probe by fluorescence polarization; higher = more effect of the substance). Details: 100 µM.
Sequence of Parkinson's disease protein 7 (PARK7/DJ1) (Q99497 whole entry, looked up, the tested form may be a part): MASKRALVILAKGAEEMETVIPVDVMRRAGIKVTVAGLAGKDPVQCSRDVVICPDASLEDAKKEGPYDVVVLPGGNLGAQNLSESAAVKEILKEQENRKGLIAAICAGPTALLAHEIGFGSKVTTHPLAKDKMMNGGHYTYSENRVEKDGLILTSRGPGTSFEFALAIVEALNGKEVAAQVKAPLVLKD
Outline: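 Covalent fragments at 100 μM final were incubated 2 h with 0.2 μM PARK7, then 20 nM probe JYQ-107 added for a further 2 h. Fluorescence polarization read at 480/520 nm; relative FP loss versus reference controls gave remaining enzyme activity.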
`O=C(CCCl)Nc1cccc(S(=O)(=O)N2CCCC2)c1` gave an Inhibition % of 4.27%. With `O=S(=O)(C=Cc1ccc(Cl)cc1)NCC1CCCO1` (stereo not shown) the Inhibition % was 6.48%. For `CCCc1cc(=O)[nH]c(S)n1`, the Inhibition % was 8.86%. `Cc1ccc(CN2CCCN(C(=O)CCl)CC2)cc1.Cl` showed an Inhibition % of 13%. For `O=S(=O)(F)c1ccc(S(=O)(=O)Nc2cccnc2O)cc1`, the Inhibition % was 8.42%. With `Cn1ccc(NS(=O)(=O)c2cccc(S(=O)(=O)F)c2)n1` the Inhibition % was 97.7%. In the case of `NC(=O)c1cc(-c2ccccc2)sc1NC(=O)CCl`, the Inhibition % is reported as 79.3%. Work on `CC=C(C#N)c1ccc2c(c1)OCO2` yielded an Inhibition % of 12.1%. Compound `C=C(C(=O)O)c1ccccc1F` has an Inhibition % of 3.02%. `O=C(O)CNC(=O)C12CC3CC(CC(Cl)(C3)C1)C2` gave an Inhibition % of 7.56%. For `CN(CCOc1ccc(Cl)cc1)C(=O)CCl`, the Inhibition % was 63.6%. In the case of `NC(=O)c1ccc(OCCCl)cc1`, the Inhibition % is reported as -3.9%. With `Cn1c(SC2CCOC2=O)nnc1-c1ccccc1` (stereo not shown) the Inhibition % was 12.6%. `CC1(C)OB(c2cccc(CN3CCOCC3)c2)OC1(C)C.Cl` gave an Inhibition % of 25.8%. For `OC1(C2CO2)CCOCC1` (stereo not shown), the Inhibition % was 7.63%. In the case of `CNC(=O)Oc1cccc(O)c1`, the Inhibition % is reported as 37.6%. Compound `N#Cc1nc(-c2ccco2)oc1N1CCNCC1` has an Inhibition % of 9.97%. `C=CCn1c(C)cc(C(=O)CCl)c1C` showed an Inhibition % of 58.7%. With `CCc1noc(CC)c1CNCc1ccccc1B(O)O` the Inhibition % was 2.29%. Work on `N#Cc1ccc2c(n1)CCCC2` yielded an Inhibition % of 7.43%. `COc1cc(S(=O)(=O)F)c(Cl)cc1C(=O)O` gave an Inhibition % of 97.8%. `O=C(CCCl)N1CCN(c2ccccn2)CC1` gave an Inhibition % of 12.9%. Compound `O=C(CCl)Nc1ccc2[nH]c(=O)[nH]c2c1` has an Inhibition % of 34.3%. `COc1ccc(S(=O)(=O)F)cc1O` was tested, and the Inhibition % was 54%. `O=C(C1CCOCC1)N1CCCC(S(=O)(=O)F)C1` (stereo not shown) gave an Inhibition % of 8.98%. Work on `O=C(CCl)c1ccc(F)cc1F` yielded an Inhibition % of 18.5%. `CC(C)NC(=O)C(C#N)=Cc1ccccc1Cl` was tested, and the Inhibition % was 6.2%. Work on `Cc1ccc(C(=O)O)cc1B1OC(C)(C)C(C)(C)O1` yielded an Inhibition % of 9.09%. For `CCN(C(=O)Cn1cnc(C#N)n1)C1=CCCCC1`, the Inhibition % was 6.47%. `C=CC(=O)Nc1ccc2sncc2c1` gave an Inhibition % of 97.4%. `Cc1ccc2cccc(OC(=O)N(C)C)c2n1` was tested, and the Inhibition % was 5.34%. In the case of `C=CC(=O)N1CCS(=O)(=O)c2ccccc2C1`, the Inhibition % is reported as 7.33%. In the case of `COc1ccc(Cl)cc1NC(=O)CCl`, the Inhibition % is reported as 14.9%. `O=C(CCl)Nc1ccc(Cl)c(C(F)(F)F)c1` gave an Inhibition % of 26.2%. Compound `N#Cc1ncn(CCOc2ccccc2Cl)n1` has an Inhibition % of 8.15%. `C=CC(=O)NC1CCN(c2ncccc2F)C1` (stereo not shown) gave an Inhibition % of 14.9%. `O=C(CCl)Nc1ccc([N+](=O)[O-])cc1C(F)(F)F` gave an Inhibition % of 12.1%. `C=CC(=O)NCCc1ccc(F)cn1` gave an Inhibition % of -26.8%. `C=CC(=O)NCC1CC2(CCOCC2)CO1` (stereo not shown) gave an Inhibition % of 5.16%. `N#Cc1ncn(-c2ncc(C(F)(F)F)cc2Cl)n1` was tested, and the Inhibition % was 6.83%. `NS(=O)(=O)c1ccc(NC(=O)CCl)cc1` was tested, and the Inhibition % was 69.2%. Compound `O=C(CCl)NCCOc1ccc(Cl)cc1` has an Inhibition % of 20.3%. In the case of `COc1ccc(CN(C)C(=O)CCl)cc1F`, the Inhibition % is reported as 58.3%. Compound `O=C(CCl)NCc1ccc(N2CCOCC2)nc1` has an Inhibition % of 15.2%. `O=C(CCl)NCCCN1CCCC1=O` gave an Inhibition % of 3.35%. `O=C1CCC(CC(=O)Nc2cccc(S(=O)(=O)F)c2)CC1` was tested, and the Inhibition % was 98.3%. `NC(=O)c1cccnc1S` showed an Inhibition % of 4.97%. With `Cl.O=C(CCl)N1CCN(Cc2ccccc2)CC1` the Inhibition % was 7.64%. With `O=C(O)Cc1ccccc1CS` the Inhibition % was 89.6%. With `O=C(CCl)Nc1cccc(C(=O)N2CCSCC2)c1` the Inhibition % was 6.3%. With `CN(CC(=O)Nc1c(Cl)cccc1Cl)C(=O)CCl` the Inhibition % was 7.36%. For `O=c1c2ccccc2nc(S)n1CCS`, the Inhibition % was 7.43%. `C=CC(=O)NC1CCCCNC1=O` (stereo not shown) showed an Inhibition % of 3.54%. With `O=C(O)c1cccc(S(=O)(=O)F)c1` the Inhibition % was 95.1%. With `COc1c(C)cc(S(=O)(=O)n2nc(C)cc2C)c(C)c1C` the Inhibition % was 7.42%. In the case of `O=C(O)c1cc(S(=O)(=O)F)ccc1Cl`, the Inhibition % is reported as 7.95%. `C=CC(=O)N1CCOc2ccccc21` was tested, and the Inhibition % was 9.1%. With `Cc1cnc2ccccc2c1S(=O)(=O)F` the Inhibition % was 95.2%. Work on `O=S(=O)(F)c1cc(Br)ccc1Cl` yielded an Inhibition % of 88.4%. Compound `O=C(CC1SC(=O)NC1=O)Nc1ccccc1` (stereo not shown) has an Inhibition % of 82.7%. Compound `CCCC(=O)Nc1ccc(C(=O)CCl)cc1` has an Inhibition % of 5.21%. `Cn1ccc(Nc2ccc(S(=O)(=O)F)cn2)n1` gave an Inhibition % of 4.77%. `O=C(CCl)Nc1ccc(Cl)c(F)c1` showed an Inhibition % of 36.8%. `Cc1cccnc1S` was tested, and the Inhibition % was 12.6%. Compound `CCN(CC1COc2ccccc2O1)C(=O)CCl` (stereo not shown) has an Inhibition % of 21.2%. In the case of `O=C(O)C=CC(=O)Nc1ccc2[nH]ncc2c1`, the Inhibition % is reported as 77.7%. Compound `C=CC(=O)N1CC(C)(C)O[C@@]2(C[C@@H]3CC[C@H]2C3)C1` has an Inhibition % of 10.3%. Work on `C=CC(=O)NC(NC(=O)C=C)c1ccccc1` yielded an Inhibition % of 11.8%. Work on `CC(C)c1ccccc1OCC1CO1` (stereo not shown) yielded an Inhibition % of -4.39%. `N#Cc1ccc(NC(=O)CCCl)cc1` was tested, and the Inhibition % was 9.81%. Compound `O=S(=O)(C=Cc1ccccc1)NCc1cccnc1` has an Inhibition % of 15.5%. Work on `C=CC(=O)N1CC(=O)Nc2ccccc21` yielded an Inhibition % of 10%. Compound `CN(C)S(=O)(=O)c1cccc(NC(=O)CCl)c1` has an Inhibition % of 15.5%. With `C=CC(=O)N1CC(C)S(=O)(=O)C(C)C1` (stereo not shown) the Inhibition % was 5.08%. Compound `CN(C)C(=O)c1ccc(NC(=O)CCl)cc1` has an Inhibition % of 44.1%. `COc1ccc(C(=O)CCl)c(OC)c1` was tested, and the Inhibition % was 41.1%. In the case of `CN(C(=O)CCl)c1nc2ccccc2s1`, the Inhibition % is reported as 3.42%. For `O=C(c1ccc(S)nc1)N1CCCC1`, the Inhibition % was 40.7%. Work on `O=C(NCc1ccc(Cl)cc1)n1ccnc1` yielded an Inhibition % of -1.68%.
